# Measurements published in PubChem BioAssay AID1903 (Southern Research Specialized Biocontainment Screening …, 2009).
# Several values for one entry are separate records, joined by “and”; a condition that tells them apart may be missing. Identical values can stand only once. Hit rate of the full screen: of about 310,000 compounds, about 1,200 (0.39%) were called active. Only a sample is shown. Results with a measured potency or affinity are listed apart. A number with no mark means an inactive call. The rule behind the calls is not given here.
# Biological target: Large T antigen (Simian virus 40) (UniProt P03070)
# Sequence (P03070 whole entry, looked up): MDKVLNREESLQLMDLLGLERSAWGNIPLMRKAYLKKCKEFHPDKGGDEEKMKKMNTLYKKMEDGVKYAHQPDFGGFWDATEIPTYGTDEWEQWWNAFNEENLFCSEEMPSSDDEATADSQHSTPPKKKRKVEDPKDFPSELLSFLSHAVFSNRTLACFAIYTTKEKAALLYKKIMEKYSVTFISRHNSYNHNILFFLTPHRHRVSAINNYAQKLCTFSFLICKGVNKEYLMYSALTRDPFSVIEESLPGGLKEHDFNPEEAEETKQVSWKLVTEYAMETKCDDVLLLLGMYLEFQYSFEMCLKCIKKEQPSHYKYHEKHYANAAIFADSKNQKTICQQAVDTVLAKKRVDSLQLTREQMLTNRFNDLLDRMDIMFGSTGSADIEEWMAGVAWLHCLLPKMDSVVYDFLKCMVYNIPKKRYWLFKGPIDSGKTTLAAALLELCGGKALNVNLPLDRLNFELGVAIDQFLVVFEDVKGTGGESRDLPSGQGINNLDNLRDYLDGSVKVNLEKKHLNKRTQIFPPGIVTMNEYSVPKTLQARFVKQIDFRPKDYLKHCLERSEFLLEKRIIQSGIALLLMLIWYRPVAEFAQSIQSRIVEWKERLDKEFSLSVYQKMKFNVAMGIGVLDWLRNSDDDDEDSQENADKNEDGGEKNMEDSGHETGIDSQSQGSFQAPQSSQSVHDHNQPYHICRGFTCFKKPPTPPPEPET
# Test: TAg ATPase/helicase activity blockers – biochemical (AID 1903)
# Conditions: SV40 large T antigen ATPase/helicase inhibition assay; at 20 µM; active compounds read high
row,SMILES,inhibition
1,CC(C)C(=O)NNC(=O)c1csc(CS(=O)(=O)c2ccc(Cl)cc2)n1,9.42%
2,Cc1cnc(C(=O)NC2CCSc3ccccc32)cn1 (stereo not drawn),9.84%
3,CC(C)[C@@H]1CC[C@@H](C)c2c(-c3ccccc3)n[nH]c21,-1.85%
4,CN1CCc2cccc3c2[C@@H]1Cc1ccc(O)c(O)c1-3,39.9%
5,COc1ccc2c(c1O)-c1ccccc1CCN(C)C2,20.8%
6,COc1c(O)ccc2c1CN1CCc3cc4c(cc3C1C2)OCO4 (stereo not drawn),58.7%
7,CN1CCC(=C2c3ccccc3C(O)c3ccccc32)CC1 (stereo not drawn),5.26%
8,COc1cc2c(cc1OC)C(Cc1ccc(O)cc1)N(C)CC2 (stereo not drawn),2.71%
9,CN1CCc2cc3c(c4c2[C@H]1[C@H](O)c1ccccc1-4)OCO3,14.8%
10,CCC(C)NCCC(=O)Nc1ccc(Cl)c(S(=O)(=O)Nc2ccc(Cl)cc2)c1 (stereo not drawn),7.37%
11,O=C(Nc1cccc(-c2nn[nH]n2)c1)c1ccc(Cl)s1,8.59%
12,Cc1cc(C(=O)Nc2cccc(C(=O)O)c2)c(C)o1,4.39%
13,CC(C)(C)c1cc(N)n(-c2ccc(C(=O)O)cc2)n1,11.4%
14,C/C(CC(=O)Nc1ccc(N(C)C)cc1)=N\NC(=O)c1ccc(C(C)(C)C)cc1,9.71%
15,COc1ccc(NC(=O)C/C(C)=N/NC(=O)c2cnccn2)cc1,-3.03%
16,C/C(CC(=O)Nc1ccc(N(C)C)cc1)=N\NC(=O)c1ccccn1,28.2%
17,C/C(CC(=O)Nc1ccc(N(C)C)cc1)=N\NC(=O)c1ccc(F)cc1,29.8%
18,CCC(=O)N/N=C(\C)CC(=O)Nc1ccc2ccccc2c1,11.7%
19,C/C(CC(=O)Nc1ccccn1)=N\NC(=O)c1ccc2ccccc2c1,-45.2%
20,Cc1ccc(N(Cc2ccc(C(=O)Nc3c(C)n(C)n(-c4ccccc4)c3=O)cc2)S(C)(=O)=O)cc1C,9.36%

row,SMILES,inhibition
1,O=C1[C@@H]2Cc3c([nH]c4ccccc34)C(c3ccccc3)N2C(=O)CN1CCO (stereo partly drawn),9.64%
2,CCC(C)NC(=O)CCc1nnc2ccc(N3CCC(C)CC3)nn12 (stereo not drawn),6.91%
3,O=S(=O)(O)c1cccc(N=Nc2c(O)ccc3ccccc23)c1,7.77%
4,Nc1cc(S(=O)(=O)O)cc([N+](=O)[O-])c1O,23%
5,Cc1ccc(N=Nc2ccc(N)cc2C)c(S(N)(=O)=O)c1,10.1%
6,Oc1ccc(Cl)cc1N=Nc1ccccc1,8.08%
7,C#CCOCCOCCOCCNc1nc(N2CCN(C(=O)C([C@@H](C)CC)n3cc(C(N)Cc4ccc(O)cc4)nn3)CC2)nc(N2CCN(C(=O)[C@H](CCC(=O)O)n3cc(C(N)Cc4ccc(O)cc4)nn3)CC2)n1 (stereo partly drawn),18.6%
8,CN(CC(=O)Nc1ccc(Cl)cc1)CC(=O)Nc1ccc(F)c(F)c1F,-109%
9,O=C(NCc1ccccn1)C1CCCN(S(=O)(=O)c2cccc3nsnc23)C1 (stereo not drawn),9.56%
10,O=C(c1ccc(Oc2ccc(C(F)(F)F)cc2[N+](=O)[O-])cc1)N1CCOCC1,1.7%
11,O=C(Nc1cccc(Br)c1)c1ccc(CN2CCc3ccccc3C2)cc1,6.55%
12,Nc1nc(Nc2ccccc2)nc(N2CCOCC2)c1[N+](=O)[O-],0.42%
13,CCOC(=O)c1cc(CC)sc1N,14.6%
14,Nc1sc(-c2ccccc2)cc1C(=O)O,4.81%
15,COC(=O)c1cc(-c2ccccc2)sc1N,11.1%
16,CCOC(=O)c1cc(-c2ccccc2)sc1N,6.85%
17,CC(OC(=O)c1oc2ccccc2c1CSC1CCCCC1)C(=O)NC(N)=O (stereo not drawn),6.96%
18,Cc1[nH]c2ccc(C(=O)NCCCN3CCN(C)CC3)cc2c1C,15.6%
19,O=C(/C=C/c1ccccc1)N1CCN(c2ccc([N+](=O)[O-])c(N3CCOCC3)c2)CC1,9.06%
20,CC(=O)N1CCN(c2ccc(NCc3ccc(C)cc3)cc2)CC1,14.1%

row,SMILES,inhibition
1,CCc1ccc(CNc2ccc(N3CCN(C(C)=O)CC3)cc2)cc1,9.55%
2,CC(=O)N1CCN(c2ccc(NCc3ccccc3)cc2)CC1,8.55%
3,Cc1ccc(CNc2ccc(N3CCOCC3)cc2)s1,14.2%
4,COc1ccc(CNC(=O)CCCn2nc(C)c3c(C)n(-c4ccccc4)nc3c2=O)cc1,12.9%
5,CCOc1ccccc1-c1noc(CCC(=O)Nc2cccnc2)n1,10.5%
6,COc1ccc(-c2c(-c3ccc(OCC(=O)NN)cc3O)n[nH]c2C)cc1OC,5.82%
7,C=C(C)COc1ccc(-c2n[nH]c(C)c2-c2ccc(OC)c(OC)c2)c(O)c1,13.9%
8,N#C[C@H]1C2OC2c2ccccc2N1C(=O)c1ccccc1 (stereo partly drawn),3.71%
9,O=c1cc(CO)oc(CN2CCN(c3ccccc3)CC2)c1O,3.29%
10,COc1ccc(Cl)cc1NC(=S)Nc1cccnc1,5.19%
11,CC(=O)O[C@]1(C(C)=O)CCC2C3C=C(C)C4=CC(=O)CC[C@]4(C)C3CC[C@@]21C (stereo partly drawn),6.68%
12,CC(=O)O[C@]1(C(C)=O)CC[C@H]2[C@@H]3C[C@H](C)C4=CC(=O)CC[C@]4(C)[C@H]3CC[C@@]21C,21.1% and 1.31%
13,CC(=O)O[C@]1(C(C)=O)CC[C@H]2[C@@H]3C=C(C)C4=CC(=O)CC[C@]4(C)[C@H]3CC[C@@]21C,24.3% and 8.14%
14,Cc1ccccc1NC(=O)CN1C(=O)COc2ccc(S(=O)(=O)N3CCCC3)cc21,2.93%
15,O=C(Nc1ccncc1)Nc1ccc(Cl)cc1,10.4%
16,Cc1cc(C(=O)NCc2ccco2)c2cc(F)ccc2n1,5.22%
17,CCCCn1c(N)c(N(CCC(C)C)C(=O)c2cc(-c3ccco3)nc3ccccc23)c(=O)[nH]c1=O,28.5%
18,CCOc1ccc(C(=O)NC2CC(=O)N(c3ccc4c(c3)OCCO4)C2)cc1 (stereo not drawn),30.1%
